{
  "source": "PubChem BioAssay AID588358",
  "about": "(NMMLSC, 2011)",
  "note": "“And” between values parts separate entries of the source, which are not always exact repeats. Identical values can stand only once. Screen size: about 310,000 compounds; about 1,500 (0.48%) were called active.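 The calls were made as follows: active = binding more than 3 SD below its plate's average and above zero; inconclusive = below that plate limit but binding exactly zero; inactive = the rest.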 The sample as a whole holds a higher share of actives than the screen did.",
  "data": [
    {"biological_target": "Desmoglein-3 (Homo sapiens) (UniProt P32926)", "sequence (P32926 whole entry, looked up, the tested form may be a part)": "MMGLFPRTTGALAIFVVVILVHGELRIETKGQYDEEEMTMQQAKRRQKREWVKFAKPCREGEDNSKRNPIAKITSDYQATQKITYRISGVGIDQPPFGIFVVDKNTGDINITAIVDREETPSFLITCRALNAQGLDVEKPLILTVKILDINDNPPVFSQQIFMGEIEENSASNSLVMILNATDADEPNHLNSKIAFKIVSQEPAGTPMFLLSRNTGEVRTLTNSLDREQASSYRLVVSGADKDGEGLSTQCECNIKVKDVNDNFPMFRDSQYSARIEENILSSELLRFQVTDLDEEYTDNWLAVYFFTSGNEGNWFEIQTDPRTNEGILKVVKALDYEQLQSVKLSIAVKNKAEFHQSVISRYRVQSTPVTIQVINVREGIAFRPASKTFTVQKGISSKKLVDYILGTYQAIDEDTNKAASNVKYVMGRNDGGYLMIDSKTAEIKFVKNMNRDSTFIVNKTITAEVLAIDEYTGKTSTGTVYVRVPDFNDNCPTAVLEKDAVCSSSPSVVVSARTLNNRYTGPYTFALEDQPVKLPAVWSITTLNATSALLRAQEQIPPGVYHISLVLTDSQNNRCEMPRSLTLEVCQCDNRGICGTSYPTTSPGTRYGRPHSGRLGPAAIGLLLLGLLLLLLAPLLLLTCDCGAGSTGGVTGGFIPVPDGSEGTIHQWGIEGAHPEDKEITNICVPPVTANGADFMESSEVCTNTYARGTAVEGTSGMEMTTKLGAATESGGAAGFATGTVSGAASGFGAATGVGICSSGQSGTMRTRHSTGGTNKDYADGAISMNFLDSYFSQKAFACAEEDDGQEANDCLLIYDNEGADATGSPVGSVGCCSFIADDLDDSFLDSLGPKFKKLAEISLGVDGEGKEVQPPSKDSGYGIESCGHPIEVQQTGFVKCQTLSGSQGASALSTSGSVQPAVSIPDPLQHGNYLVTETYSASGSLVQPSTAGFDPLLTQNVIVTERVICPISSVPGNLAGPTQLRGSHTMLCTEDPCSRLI", "experiment": "blockers of anti-DSG3 scFv binding – biochemical, bead-based, flow cytometry, scFv-GFP, primary screen (AID 588358);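 also: hits lower antibody fragment binding to DSG3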", "settings": "DSG3-coupled beads, at 10 µM, stronger effect = lower value", "values": [
      {"smiles": "Cc1ccc(S(=O)(=O)N2C[C@@H](C)[C@]3(C2)[C@H](O)[C@H](OC(=O)NCc2ccccc2)C[C@H]2C(=O)N(c4ccccc4)C(=O)[C@H]23)cc1", "binding (percent of control)": "111% (inactive)"},
      {"smiles": "COc1ccc(CCNC(=S)N2CCN(S(=O)(=O)c3ccc(Cl)cc3)CC2)cc1", "binding (percent of control)": "106% (inactive)"},
      {"smiles": "Cc1cc(Nc2ccc(C)c(C)c2)n2ncnc2n1", "binding (percent of control)": "95% (inactive)"},
      {"smiles": "CN(CCOc1ccccc1)C(=O)c1cc(-c2ccco2)nc2ccccc12", "binding (percent of control)": "105% (inactive)"},
      {"smiles": "CCOC(=O)c1cnn2c(SC)ncnc12", "binding (percent of control)": "105% (inactive)"},
      {"smiles": "COCOCCn1cc(CN2CCS(=O)(=O)N(Cc3ccc(-c4ccc(OC)cc4)cc3)C(CC(C)C)C2=O)nn1", "note": "(configuration not stated)", "binding (percent of control)": "103% (inactive)"},
      {"smiles": "CCC(=O)Nc1ccc(C(=O)NNC(=O)c2ccc(Cl)cc2)cc1", "binding (percent of control)": "103% (inactive)"},
      {"smiles": "Cc1ccc2nc(SCC(=O)NC3CCCC3)[nH]c2c1", "binding (percent of control)": "81.4% (inactive)"},
      {"smiles": "COc1ccc(-n2cc(CN(C)Cc3n[nH]c(=O)[nH]3)c(-c3cccc(F)c3)n2)cc1", "binding (percent of control)": "103% (inactive)"},
      {"smiles": "CC(C)CCC(=O)Nc1cc(S(=O)(=O)N2CCOCC2)ccc1N1CCCC1", "binding (percent of control)": "104% (inactive)"},
      {"smiles": "CCOC(=O)c1cc(-c2sc(NC(=O)c3ccccc3)nc2C)n(CCO)n1", "binding (percent of control)": "96.7% (inactive)"},
      {"smiles": "COc1cc(C=NC2CCCCC2)ccc1O", "binding (percent of control)": "106% (inactive)"},
      {"smiles": "COc1cccc(OC)c1C(=O)Nc1sc2c(c1C(N)=O)CCCC2", "binding (percent of control)": "109% (inactive)"},
      {"smiles": "Cc1cccc(C(=O)OCC(=O)Nc2sccc2C(N)=O)c1C", "binding (percent of control)": "104% (inactive)"},
      {"smiles": "CC(C)c1ccc(NC(=O)C2CCCN(S(=O)(=O)c3cccnc3)C2)cc1", "note": "(configuration not stated)", "binding (percent of control)": "-3.9% (active)"},
      {"smiles": "Cc1cc2cc3n(c2nn1)N=C(Cl)CC3", "binding (percent of control)": "104% (inactive)"},
      {"smiles": "CCOc1ccccc1Nc1ccc2nonc2c1[N+](=O)[O-]", "binding (percent of control)": "96.1% (inactive)"},
      {"smiles": "COc1ccc(CCNC(=O)/C(C#N)=C2\\N=C(NC(=O)c3cccs3)c3ccccc32)cc1", "binding (percent of control)": "81.2% (active)"},
      {"smiles": "FC(F)(F)C1CCCN(c2nsc3ccccc23)C1", "note": "(configuration not stated)", "binding (percent of control)": "59.3% (active)"},
      {"smiles": "CCOC(=O)c1c(CN2CCOCC2)n(-c2ccccc2)c2ccc(O)cc12", "binding (percent of control)": "107% (inactive)"},
      {"smiles": "COC(=O)c1ccc(CNC(=O)C2CCC(=O)N(Cc3cccc(F)c3)C2)cc1", "note": "(configuration not stated)", "binding (percent of control)": "97% (inactive)"},
      {"smiles": "C[C@H]1NS(=O)(=O)c2cc(Cl)ccc2O[C@@H]1c1ccccc1", "binding (percent of control)": "98.4% (inactive)"},
      {"smiles": "Cc1cc(C)c2cc(C#N)c(N3CCNCC3)nc2c1", "binding (percent of control)": "105% (inactive)"},
      {"smiles": "CCOC(=O)c1sc(NC(=O)C(CC)Sc2nccn2C)nc1C", "note": "(configuration not stated)", "binding (percent of control)": "83.3% (active)"},
      {"smiles": "COc1cc2c(=O)n(C)c3ccccc3c2cc1OC", "binding (percent of control)": "103% (inactive)"},
      {"smiles": "CCOC(=O)c1cccc(NS(=O)(=O)c2c(C(=O)N3CCCCCC3)c(C)n(C)c2C)c1", "binding (percent of control)": "99.4% (inactive)"},
      {"smiles": "COc1ccc(CN(Cc2ccc(OC)cc2)C(=O)c2cccs2)cc1", "binding (percent of control)": "100% (inactive)"},
      {"smiles": "Cc1ccc(NC(=O)CN(C)Cc2ccc(F)cc2)c([N+](=O)[O-])c1", "binding (percent of control)": "93.5% (inactive)"},
      {"smiles": "COc1ccc(-c2nc(CS(=O)CC(=O)NCc3ccccc3)c(C)o2)cc1OC", "note": "(configuration not stated)", "binding (percent of control)": "97.4% (inactive)"},
      {"smiles": "O=C1CCC(C(=O)N2CCCCO2)CN1Cc1cccc(C(F)(F)F)c1", "note": "(configuration not stated)", "binding (percent of control)": "90.7% (active)"},
      {"smiles": "CNS(=O)(=O)c1ccc(NC(=O)Nc2ccc3c(c2)OCO3)cc1", "binding (percent of control)": "66.6% (active)"},
      {"smiles": "CCN(C(=O)Nc1cccc2ccccc12)c1ccccc1", "binding (percent of control)": "103% (inactive)"},
      {"smiles": "CCCCN(C(C)=O)c1ccc2c(c1)C1CC2CCN1Cc1ccccc1", "note": "(configuration not stated)", "binding (percent of control)": "101% (inactive)"},
      {"smiles": "Cc1cccc(C(=O)C(O)(c2ccccc2)C2CCCCC2=O)c1", "note": "(configuration not stated)", "binding (percent of control)": "106% (inactive)"},
      {"smiles": "O=C(CCCN1C(=O)C(c2ccccc2)Oc2cccnc21)Nc1ccccc1Br", "note": "(configuration not stated)", "binding (percent of control)": "105% (inactive)"},
      {"smiles": "Cc1ccc(NC(=O)N2CCSc3ccccc32)cc1", "binding (percent of control)": "63% (active)"},
      {"smiles": "CC(=O)c1c(C)n(-c2ccc(N(C)C)cc2)c2ccc(OCC(N)=O)cc12", "binding (percent of control)": "96.5% (inactive)"},
      {"smiles": "CC(=O)Nc1ccc(NC(=O)CSc2ncnc3c2cnn3Cc2ccccc2)cc1", "binding (percent of control)": "76.2% (active)"},
      {"smiles": "Cc1cccc(C(=O)NC2CCN(CC(=O)Nc3cccc(Cl)c3)CC2)c1", "binding (percent of control)": "92.9% (inactive)"},
      {"smiles": "O=c1[nH]c(-c2cccs2)nc2ccccc12", "binding (percent of control)": "98.9% (inactive)"},
      {"smiles": "CO/N=C(\\C(=O)N[C@@H]1C(=O)N2C(C(=O)O)=C(COC(C)=O)CS[C@H]12)c1csc(N)n1", "note": "(stereo in doubt)", "binding (percent of control)": "100% (inactive) and 106% (inactive)"},
      {"smiles": "CC1(c2cccc(Br)c2)NC(=O)N(CC(=O)NCCC2=CCCCC2)C1=O", "note": "(configuration not stated)", "binding (percent of control)": "99.5% (inactive)"},
      {"smiles": "COc1ccc(S(=O)(=O)N(C)C)cc1NC(=O)COC(=O)c1n[nH]c2ccccc12", "binding (percent of control)": "98.8% (inactive)"},
      {"smiles": "O=S(=O)(NCc1ccccc1)c1ccc(S(=O)(=O)N2CCCC2)cc1", "binding (percent of control)": "7.03% (active)"},
      {"smiles": "O=C(Nc1cccnc1Cl)c1cc(-c2ccccc2O)on1", "binding (percent of control)": "92.4% (inactive)"},
      {"smiles": "Cc1cc2nc3c(=O)n(Cc4ccccc4)c(=O)[nH]c3nc2cc1N", "binding (percent of control)": "99.2% (inactive)"},
      {"smiles": "Cc1cnc(NC(=O)CSc2nnc(C)s2)s1", "binding (percent of control)": "101% (inactive)"},
      {"smiles": "COc1cccc(/C=N/Nc2ccc(Cl)nn2)c1", "binding (percent of control)": "98.6% (inactive)"},
      {"smiles": "O=C(NNC(=O)c1cccnc1)Nc1ccccc1", "binding (percent of control)": "103% (inactive)"},
      {"smiles": "Cc1nc(-c2ccc(Cl)cc2)sc1C(=O)NN", "binding (percent of control)": "110% (inactive)"},
      {"smiles": "Cc1cc2cc(CNC(=O)c3cccs3)ccc2[nH]1", "binding (percent of control)": "80.6% (active)"},
      {"smiles": "O=C(O)c1cc2ccccc2c(=O)s1", "binding (percent of control)": "53.2% (active)"},
      {"smiles": "COc1ccc(C(CNC(=O)CSc2ccccc2)N2CCOCC2)cc1", "note": "(configuration not stated)", "binding (percent of control)": "100% (inactive)"},
      {"smiles": "CCOc1ccc(NS(=O)(=O)c2ccc(C(=O)NCC3CCCO3)cc2)cc1", "note": "(configuration not stated)", "binding (percent of control)": "100% (inactive)"},
      {"smiles": "O=C(c1cccnc1)N(Cc1ccccc1)C(=O)c1cccnc1", "binding (percent of control)": "86.3% (inactive)"},
      {"smiles": "O=C(NCCS(=O)(=O)N1CCN(c2ccccc2)CC1)c1cc(=O)c2ccccc2o1", "binding (percent of control)": "99.7% (inactive)"},
      {"smiles": "CCSc1nnc(SCC(=O)NNC(=O)c2ccccc2F)s1", "binding (percent of control)": "115% (inactive)"}
    ]}
  ]
}
